Only some compounds are listed: those with a hit (about 32% of all), similar ones and a draw of the others.
CYP2C19 activ = human CYP2C19 activators, primary screen, biochemical, luminescence | Cytochrome P450 2C19 (Homo sapiens), P33261 | recombinant CYP2C19, luciferin-H EGE luminescence; active compounds read high; 0 = fully inhibited enzyme, 1 = untreated enzyme | activation factor at 5 µM | 96,000 tested, under 10 active | AID 1025, 2008;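 active = activation factor of at least 2 at 5 µM in the primary screen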;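 also: 0 = wells with 2.5 mM tranylcypromine and 1 = vehicle-only wells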
CYP2C9 act = human CYP2C9 activators, primary screen, biochemical, luminescence. Cytochrome P450 2C9 (Homo sapiens), P11712. recombinant CYP2C9, luciferin-H conversion; active compounds read high; factor 1 = untreated enzyme, 0 = blocked. activation factor at 5 µM. 96,000 compounds, 1.4% hits. AID 1024, 2008;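 active = activation factor of 2 or more for CYP2C9 at a 5 µM dose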;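 also: 0 = sulfaphenazole-blocked wells and 1 = vehicle-only wells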
Target sequence (P11712 whole entry, looked up): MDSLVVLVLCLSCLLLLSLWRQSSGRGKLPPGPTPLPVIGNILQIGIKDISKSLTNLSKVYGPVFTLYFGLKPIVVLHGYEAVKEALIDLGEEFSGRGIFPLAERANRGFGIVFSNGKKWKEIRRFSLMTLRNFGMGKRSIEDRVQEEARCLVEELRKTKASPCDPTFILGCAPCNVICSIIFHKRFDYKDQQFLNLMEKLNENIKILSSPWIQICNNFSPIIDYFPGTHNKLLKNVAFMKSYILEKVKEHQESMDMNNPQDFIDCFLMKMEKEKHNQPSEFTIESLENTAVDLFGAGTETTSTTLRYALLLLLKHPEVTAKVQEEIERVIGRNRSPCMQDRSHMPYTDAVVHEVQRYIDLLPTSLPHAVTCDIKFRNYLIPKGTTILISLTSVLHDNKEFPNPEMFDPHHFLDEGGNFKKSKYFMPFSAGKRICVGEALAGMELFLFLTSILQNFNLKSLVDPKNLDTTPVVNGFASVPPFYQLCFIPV
CYP2C19 inhib = blockers of cytochrome P450 2C19 activity – biochemical, luminescence, ADME assay, primary screen; P33261; CYP2C19 Supersomes, luciferin-H EGE luminescence, 30 min; inhibition, % at 5 µM; 96,000 compounds, 21% hits;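 active = CYP2C19 inhibition above a set limit at 5 µM in the primary screen, cut at about 50% in these data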;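 also: plate controls were negative control wells for no effect and 2.5 mM tranylcypromine positive control for full effect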
PostGolgi yeast = phenotypic screen on post-Golgi transport, primary screen; post-Golgi transport phenotypic cell assay; 98,000 compounds, 0.9% hits; inhibition, % at 10 µM;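 also: yeast cells grown in 1536-well plates; yeast grown about 18 h at 30C before absorbance read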
PostGolgi ctrl = growth inhibition of yeast control strain, primary screen, counter-screen for post-Golgi transport modulator project; efflux-deficient yeast background strain, growth absorbance A615, 16 h; inhibition, % at 10 µM; 98,000 compounds, 5% hits
CYP2C9 inhib = blockers of cytochrome P450 2C9 activity – biochemical, luminescence, ADME assay, primary screen; P11712; CYP2C9 Supersomes, luciferin-H conversion; inhibition, % at 5 µM; 96,000 compounds, 20% hits; AID 777, 2007;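 active = blocking of liver enzyme CYP2C9 beyond about 50% at 5 µM, limit read from the data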
Active calls of the source: *; · = not tested or not shown. Rule as the data show it, unless noted: active = inhibition above about 30%; inactive = the rest.

SMILES	CYP2C19 activ	CYP2C9 act	CYP2C19 inhib	PostGolgi yeast	PostGolgi ctrl	CYP2C9 inhib
Cc1nc(CS(=O)(=O)c2ccccc2)cc(Sc2ccc(Cl)cc2)n1	1.2	1.3	-24	11	11	-29
COc1ccc(OC)c(NC(=O)CSc2nnnn2-c2ccccc2F)c1	0.8	1.1	22	1	6	-14
COc1ccc(Cc2ccc(OC)c(N)c2)cc1N	0.3	1.1	66*	-2	-6	-6
CC1(C)c2ccccc2N2CCC(=O)NC21/C=C/c1ccco1 (centres undefined)	0.1	0.5	86*	13	15	52*
CC(=O)Nc1ccc(NC(=O)CN(c2ccc(C34CC5CC(CC(C5)C3)C4)cc2)S(C)(=O)=O)cc1	1	0.9	-2	-1	11	10
COC(=O)CSC1=C(C#N)C(=O)NC(c2ccccc2)S1 (centres undefined)	0.4	0.1	58*	8	3	92*
COc1ccccc1NC(=O)c1cc2n(n1)C(C(F)(F)F)CC(c1ccc3c(c1)OCO3)N2 (centres undefined)	0.2	0.2	81*	12	37*	75*
CCCOc1ccc(C(CC(=O)O)NS(=O)(=O)c2ccc(NC(C)=O)cc2)cc1 (centres undefined)	1.1	1.1	-14	-4	4	-6
CCCCOCCCNC(=O)COc1ccccc1	0.7	0.9	30	-1	15	6
Cc1nn(-c2ccccc2)c(C)c1/C=N/NC(=O)c1cc(-c2ccc(Br)s2)[nH]n1	0.2	0.2	77*	6	64*	84*
CC(C)C(NS(=O)(=O)c1ccc2c(c1)oc(=O)n2C)C(=O)N1CCN(Cc2ccccc2)CC1 (centres undefined)	0.8	0.9	20	-3	6	13
CCCCCC(=O)Nc1nc(C)c(-c2csc(Nc3ccc(Cl)cc3)n2)s1	0.6	0.7	41	-3	30	32
COc1ccccc1-c1cc(C2CC2)nc(N)c1C#N	0.2	1.2	80*	0	5	-17
N/N=c1\sc2ccccc2n1-c1ccccc1	0.6	0.9	36	-24	30*	10
Cc1oc(-c2ccccc2F)nc1CS(=O)CC(=O)NCc1cccs1 (centres undefined)	0.5	0.4	53*	3	10	63*
Cc1ccccc1S(=O)(=O)Nc1nc2ccccc2nc1N1CCOCC1	1	0.3	4	3	17	70*
CC1CCN(c2cc(C#N)c(C#N)cc2[N+](=O)[O-])CC1	1	1.3	1	0	76*	-27
C=C1CC(C)OC(c2ccccc2OCC(O)CN2CCCCC2)C1 (centres undefined)	1	1	-4	5	5	-4
O=C(Cc1n[nH]c(=O)c2ccccc12)OCC(=O)c1ccc2c(c1)OCCO2	1	0.3	3	3	-2	66*
N#CC1=C(N)Oc2cc(N)ccc2C1C1CCCCC1 (centres undefined)	0.2	0.7	84*	18	9	31
COC(=O)c1cccnc1-n1c(=O)c2cccnc2n(Cc2cccc(OC)c2)c1=O	0.2	0.6	78*	-2	5	43
O=C(CSc1nnc(-c2cccnc2)o1)Nc1ccccn1	1	1.1	-2	3	4	-7
Cc1ccc(-c2nnn(CC(=O)N3CCCCC3)n2)c(-n2cnnn2)c1	0.9	1.3	6	-16	-1	-25
O=C(CN1CCOCC1)Nc1ccc(-c2nc3ccccc3[nH]2)cc1	0.9	0.9	10	5	9	11
COc1ccc(OC)c2sc(NC(=O)c3ccc(S(=O)(=O)N4CCOCC4)cc3)nc12	0.9	0.8	6	-4	16	17
SMILES	CYP2C19 activ	CYP2C9 act	CYP2C19 inhib	PostGolgi yeast	PostGolgi ctrl	CYP2C9 inhib
Nc1nc(CSc2nnnn2-c2ccc(Cl)cc2)nc(N2CCOCC2)n1	1	1	-1	0	12	2
CCCNC(=O)CSc1nc(-c2cccs2)cc(C(F)(F)F)n1	0.3	0.2	68*	3	6	77*
COc1cccc(C2CC(c3ccc(Cl)cc3Cl)n3nc(N)nc3N2)c1 (centres undefined)	0.1	0.8	90*	1	3	17
O=C(COC(=O)c1ccccc1C(=O)N1CCN(c2ccc(F)cc2)CC1)NCc1ccccc1	0.2	0.1	82*	8	3	86*
COc1ccc(OC)c(N(CC(=O)N2CCC(C)CC2)S(=O)(=O)c2ccc(OC)c(OC)c2)c1	0.8	0.6	16	6	18	39
COc1ccccc1NC(=O)C(=O)N/N=C(\C)CC(=O)Nc1ccc(OCc2ccccc2)cc1	0.7	0.7	30	5	17	33
Cc1cc(-c2ccccc2)nc(SCC(=O)c2cccc([N+](=O)[O-])c2)n1	0.6	0.3	44	0	20	68*
O=C1CC(c2ccco2)CC2=C1C(c1ccccc1)n1nc(C(F)(F)F)nc1N2 (centres undefined)	0.7	0.4	30	9	17	62*
CCOC(=O)C1=C(C)OC(N)=C(C(=O)OCC)C1c1ccncc1 (centres undefined)	0.1	0	93*	0	-10	99*
COC(=O)c1ccc(-c2ccc(CNCC(O)c3ccccc3)o2)cc1 (centres undefined)	0.4	0.7	60*	-8	17	28
COc1cc2c3c(c1OC)C1(C=CC(=O)C=C1)CC3N(C(=O)c1ccccc1)CC2 (centres undefined)	0.9	0.1	14	0	12	86*
Cc1nnc(SCCC(=O)Nc2ccc(F)cc2)s1	0.8	1	17	-8	3	-1
Cc1ccc(C23CC4CC(CC(NC(=O)NC(C)(C)CO)(C4)C2)C3)cc1	0.3	0.3	73*	-2	38*	75*
CN1C(=S)SC(N(O)C(=O)NC2CCCCC2)C1(C)C (centres undefined)	0.9	0.8	8	5	4	24
CCC(C)NC(=O)CSc1nnc(-c2ccncc2)n1-c1ccc(OC)cc1 (centres undefined)	0	0.1	100*	9	-7	86*
CCCS(=O)(=O)N1CCCC(C(=O)NCCc2ccc(OC)c(OC)c2)C1 (centres undefined)	0.9	0.9	7	-4	-1	10
COc1ccc(-c2cc(-c3cccs3)c(C#N)c(SCC(=O)NCc3ccccc3)n2)cc1	1	0.5	-1	-2	8	53*
CCn1cc(-c2cc(C(F)(F)F)n3nc(C(=O)O)cc3n2)c(C)n1	1	0.9	-4	-4	13	10
Cc1cccc(-c2nc(CS(=O)CC(=O)NCc3cccs3)c(C)o2)c1 (centres undefined)	0.6	0.4	37	-8	3	60*
O=C(COC(=O)c1cccnc1SCC(=O)NCc1ccccc1)NCc1ccccc1	0.3	0.6	68*	-1	3	39
COc1ccc2nc(NC(=O)CN3CCOCC3)sc2c1	1	0.7	-3	-12	-7	26
Clc1ccc(OCCCn2cncn2)cc1Cl	0	0.1	99*	10	-3	92*
Cc1ccccc1NC(=O)Cn1nnc(-c2ccc(N3CCOCC3)cc2)n1	0.9	0.9	7	3	0	6

Screens from PubChem.
